Key:
Assay in all cases: growth AUC relative to DMSO control (median of replicates) (fraction); higher = more growth (less inhibition), active = hit call of the paper
Conditions in all cases: 20 µM; 24 h;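 active = AUC reduced over 20% with Padj below 0.05 in at least 2 of 3 replicates; inactive = otherwise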
Akkermansia muciniphila = tested on: Akkermansia muciniphila
Method in brief: (§1)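 Gut bacteria were grown singly in mGAM at 37 °C without oxygen, from OD600 0.05, alongside 20 µM compound in 1% DMSO, and OD600 was read each hour for 24 h. Area under the growth curve was normalised to the median of solvent-only wells per plate, or to row and column medians on the industrial chemical plate. The minimum OD was set to 0 beforehand, and the reported value is the median of three biological replicates grown on separate days.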

Bacteroides caccae = tested on: Bacteroides caccae
Method in brief: as §1

Bacteroides clarus = tested on: Bacteroides clarus
Method in brief: as §1

Bacteroides dorei = tested on: Bacteroides dorei
Method in brief: as §1

Bacteroides stercoris = tested on: Bacteroides stercoris
Method in brief: as §1

[1] = tested on: Bacteroides thetaiotaomicron
Method in brief: as §1

Bacteroides uniformis = tested on: Bacteroides uniformis
Method in brief: as §1

[2] = tested on: Bifidobacterium longum subsp. longum
Method in brief: as §1

Clostridium difficile = tested on: Clostridium difficile
Method in brief: as §1

Collinsella aerofaciens = tested on: Collinsella aerofaciens
Method in brief: as §1

Coprococcus comes = tested on: Coprococcus comes
Method in brief: as §1

Escherichia coli ED1a = tested on: Escherichia coli ED1a
Method in brief: as §1

Escherichia coli IAI1 = tested on: Escherichia coli IAI1
Method in brief: as §1

Eubacterium rectale = tested on: Eubacterium rectale
Method in brief: as §1

[3] = tested on: Fusobacterium nucleatum subsp. animalis
Method in brief: as §1

Lactobacillus gasseri = tested on: Lactobacillus gasseri
Method in brief: as §1

Lactobacillus paracasei = tested on: Lactobacillus paracasei
Method in brief: as §1

Odoribacter splanchnicus = tested on: Odoribacter splanchnicus
Method in brief: as §1

[4] = tested on: Parabacteroides distasonis
Method in brief: as §1

Parabacteroides merdae = tested on: Parabacteroides merdae
Method in brief: as §1

Measured: growth AUC

Oc1ccc2ccccc2c1N=Nc1ccccc1
active: Lactobacillus paracasei 0.733
inactive: Akkermansia muciniphila 1 | Bacteroides caccae 0.973 | Bacteroides clarus 1.01 | Bacteroides dorei 0.977 | Bacteroides stercoris 0.972 | [1] 1 | Bacteroides uniformis 1 | [2] 0.942 | Clostridium difficile 0.991 | Collinsella aerofaciens 0.917 | Coprococcus comes 0.858 | Escherichia coli ED1a 1.01 | Escherichia coli IAI1 1.01 | Eubacterium rectale 0.983 | [3] 1 | Lactobacillus gasseri 0.973 | Odoribacter splanchnicus 1.04 | [4] 0.905 | Parabacteroides merdae 1.05

COCC(=O)N(c1c(C)cccc1C(=O)O)C(C)C(=O)O (stereo not given)
inactive: Akkermansia muciniphila 0.834 | Bacteroides caccae 1.02 | Bacteroides clarus 0.979 | Bacteroides dorei 1.01 | Bacteroides stercoris 0.917 | [1] 0.967 | Bacteroides uniformis 0.974 | [2] 0.907 | Clostridium difficile 1.04 | Collinsella aerofaciens 1 | Coprococcus comes 1.01 | Escherichia coli ED1a 0.986 | Escherichia coli IAI1 0.978 | Eubacterium rectale 0.949 | [3] 0.879 | Lactobacillus gasseri 1.07 | Lactobacillus paracasei 0.734 | Odoribacter splanchnicus 1.1 | [4] 1.01 | Parabacteroides merdae 0.989

O=[N+]([O-])c1ccc2c(c1)Cc1ccccc1-2
inactive: Akkermansia muciniphila 0.896 | Bacteroides caccae 0.995 | Bacteroides clarus 1.01 | Bacteroides dorei 0.991 | Bacteroides stercoris 0.981 | [1] 0.985 | Bacteroides uniformis 1 | [2] 1.06 | Clostridium difficile 0.992 | Collinsella aerofaciens 1 | Coprococcus comes 0.98 | Escherichia coli ED1a 0.984 | Escherichia coli IAI1 0.989 | Eubacterium rectale 1.07 | [3] 0.897 | Lactobacillus gasseri 1.03 | Lactobacillus paracasei 0.998 | Odoribacter splanchnicus 0.982 | [4] 1.1 | Parabacteroides merdae 0.992

c1cc2ccc3ccc4ccc5cccc6c(c1)c2c3c4c56
inactive: Akkermansia muciniphila 0.936 | Bacteroides caccae 1 | Bacteroides clarus 1 | Bacteroides dorei 1.01 | Bacteroides stercoris 1 | [1] 1 | Bacteroides uniformis 1 | [2] 1.03 | Clostridium difficile 0.971 | Collinsella aerofaciens 0.993 | Coprococcus comes 1.01 | Escherichia coli ED1a 1.04 | Escherichia coli IAI1 1.01 | Eubacterium rectale 0.999 | [3] 0.946 | Lactobacillus gasseri 0.994 | Lactobacillus paracasei 1.02 | Odoribacter splanchnicus 1.01 | [4] 1.04 | Parabacteroides merdae 1.02

C/C=C/C=C/CCCCCCCO
inactive: Akkermansia muciniphila 0.879 | Bacteroides caccae 1.03 | Bacteroides clarus 0.982 | Bacteroides dorei 1.02 | Bacteroides stercoris 1.07 | [1] 0.969 | Bacteroides uniformis 1 | [2] 1.01 | Clostridium difficile 0.984 | Collinsella aerofaciens 1.02 | Coprococcus comes 0.995 | Escherichia coli ED1a 1.01 | Escherichia coli IAI1 0.983 | Eubacterium rectale 1.03 | [3] 1.08 | Lactobacillus gasseri 0.96 | Lactobacillus paracasei 0.984 | Odoribacter splanchnicus 1.03 | [4] 0.967 | Parabacteroides merdae 0.982

CCCCCCCCCCCC[N+](C)(C)Cc1ccc(CC)cc1.[Cl-]
inactive: Akkermansia muciniphila 0.765 | Bacteroides dorei 0.92 | Clostridium difficile 0.73 | Escherichia coli ED1a 0.981 | Escherichia coli IAI1 0.945 | Eubacterium rectale 0.863 | [3] 0.902 | Lactobacillus paracasei 0.708 | Odoribacter splanchnicus 0.973
active: Bacteroides caccae 0.0238 | Bacteroides clarus 0.234 | Bacteroides stercoris 0.00577 | [1] 0.00582 | Bacteroides uniformis 0.0211 | [2] 0.665 | Collinsella aerofaciens 0.502 | Coprococcus comes 0.374 | Lactobacillus gasseri 0.651 | [4] 0.671 | Parabacteroides merdae 0.708

CC(C)c1cc(Oc2ccccc2)cc(C(C)C)c1NC(=S)NC(C)(C)C
active: Eubacterium rectale 0.45
inactive: Akkermansia muciniphila 0.863 | Bacteroides caccae 0.984 | Bacteroides clarus 0.96 | Bacteroides dorei 0.983 | Bacteroides stercoris 0.98 | [1] 0.97 | Bacteroides uniformis 0.998 | [2] 0.929 | Clostridium difficile 0.957 | Collinsella aerofaciens 1.03 | Coprococcus comes 0.896 | Escherichia coli ED1a 1.01 | Escherichia coli IAI1 1.01 | [3] 0.911 | Lactobacillus gasseri 0.978 | Lactobacillus paracasei 1.03 | Odoribacter splanchnicus 0.989 | [4] 1.05 | Parabacteroides merdae 0.957

c1ccc2c(c1)Cc1ccccc1-2
inactive: Akkermansia muciniphila 1.04 | Bacteroides caccae 1.02 | Bacteroides clarus 1 | Bacteroides dorei 1.03 | Bacteroides stercoris 1.04 | [1] 1 | Bacteroides uniformis 1 | [2] 0.925 | Clostridium difficile 1.01 | Collinsella aerofaciens 1.01 | Coprococcus comes 1.01 | Escherichia coli ED1a 1.03 | Escherichia coli IAI1 1 | Eubacterium rectale 1 | [3] 1.03 | Lactobacillus gasseri 1.05 | Lactobacillus paracasei 1.05 | Odoribacter splanchnicus 1.05 | [4] 0.962 | Parabacteroides merdae 1.02

c1ccc2cc3ccccc3cc2c1
inactive: Bacteroides caccae 0.972 | Bacteroides clarus 1 | Bacteroides dorei 1 | Bacteroides stercoris 1.01 | [1] 0.987 | Bacteroides uniformis 0.999 | [2] 0.81 | Clostridium difficile 0.997 | Collinsella aerofaciens 0.961 | Coprococcus comes 0.927 | Escherichia coli ED1a 0.987 | Escherichia coli IAI1 0.967 | Eubacterium rectale 1.27 | [3] 1.01 | Lactobacillus gasseri 0.914 | Lactobacillus paracasei 0.923 | Odoribacter splanchnicus 0.999 | [4] 0.758 | Parabacteroides merdae 0.958
active: Akkermansia muciniphila 0.776

CCOCCc1ccc(OCCNc2ncnc(CC)c2Cl)c(C)c1C
inactive: Akkermansia muciniphila 0.937 | Bacteroides caccae 0.929 | Bacteroides clarus 0.883 | Bacteroides dorei 0.942 | Bacteroides stercoris 0.975 | [1] 0.915 | Bacteroides uniformis 0.887 | [2] 0.923 | Clostridium difficile 0.998 | Collinsella aerofaciens 0.94 | Coprococcus comes 0.978 | Escherichia coli ED1a 0.999 | Escherichia coli IAI1 0.961 | Eubacterium rectale 0.846 | [3] 1.07 | Lactobacillus gasseri 0.883 | Lactobacillus paracasei 0.929 | Odoribacter splanchnicus 1.01 | [4] 0.903 | Parabacteroides merdae 0.92

NC(=O)c1nn(-c2c(Cl)cc(C(F)(F)F)cc2Cl)c(N)c1S(=O)C(F)(F)F (stereo not given)
inactive: Akkermansia muciniphila 0.886 | Bacteroides caccae 0.973 | Bacteroides clarus 0.953 | Bacteroides dorei 0.995 | Bacteroides stercoris 0.965 | [1] 0.972 | Bacteroides uniformis 0.977 | [2] 0.976 | Clostridium difficile 1 | Collinsella aerofaciens 0.985 | Coprococcus comes 0.958 | Escherichia coli ED1a 0.964 | Escherichia coli IAI1 0.983 | Eubacterium rectale 1.07 | [3] 0.945 | Lactobacillus gasseri 0.937 | Lactobacillus paracasei 0.982 | Odoribacter splanchnicus 0.948 | [4] 1.02 | Parabacteroides merdae 0.962

CC1=C(c2ccccc2)C(=O)N(C(C)(C)c2cc(Cl)cc(Cl)c2)CO1
inactive: Akkermansia muciniphila 1.11 | Bacteroides caccae 0.962 | Bacteroides clarus 0.925 | Bacteroides dorei 0.981 | Bacteroides stercoris 0.895 | [1] 0.93 | Bacteroides uniformis 0.917 | [2] 0.956 | Clostridium difficile 1.02 | Collinsella aerofaciens 0.965 | Coprococcus comes 0.972 | Escherichia coli ED1a 1.01 | Escherichia coli IAI1 0.987 | Eubacterium rectale 0.982 | [3] 0.935 | Lactobacillus gasseri 1.01 | Lactobacillus paracasei 1.04 | Odoribacter splanchnicus 0.972 | Parabacteroides merdae 0.811
active: [4] 0.732

CCOC(=O)Nc1cccc(OC(=O)Nc2cccc(C)c2)c1
inactive: Akkermansia muciniphila 1.05 | Bacteroides caccae 0.951 | Bacteroides clarus 0.948 | Bacteroides dorei 0.882 | Bacteroides stercoris 0.932 | [1] 0.979 | Bacteroides uniformis 1.02 | [2] 1.02 | Clostridium difficile 0.966 | Collinsella aerofaciens 0.901 | Coprococcus comes 0.963 | Escherichia coli ED1a 0.94 | Escherichia coli IAI1 0.953 | Eubacterium rectale 1.01 | [3] 0.974 | Lactobacillus gasseri 0.896 | Lactobacillus paracasei 1.01 | Odoribacter splanchnicus 1.08 | [4] 0.913 | Parabacteroides merdae 0.932

CC1(C)C(=O)Oc2ccc(OS(C)(=O)=O)cc21
inactive: Akkermansia muciniphila 1.03 | Bacteroides caccae 1.05 | Bacteroides clarus 0.993 | Bacteroides dorei 1.02 | Bacteroides stercoris 1.06 | [1] 0.988 | Bacteroides uniformis 0.986 | [2] 0.988 | Clostridium difficile 0.99 | Collinsella aerofaciens 0.997 | Coprococcus comes 0.992 | Escherichia coli ED1a 0.984 | Escherichia coli IAI1 1.01 | Eubacterium rectale 1.03 | [3] 1.1 | Lactobacillus gasseri 0.983 | Lactobacillus paracasei 0.965 | Odoribacter splanchnicus 0.993 | [4] 1.01 | Parabacteroides merdae 0.979

COC(=O)C(C)Oc1ccc(Oc2ccc(C(F)(F)F)cn2)cc1 (stereo not given)
inactive: Akkermansia muciniphila 1.14 | Bacteroides caccae 0.979 | Bacteroides clarus 0.992 | Bacteroides dorei 0.948 | Bacteroides stercoris 1.23 | [1] 0.965 | Bacteroides uniformis 0.968 | [2] 1.02 | Clostridium difficile 1.01 | Collinsella aerofaciens 0.979 | Coprococcus comes 0.977 | Escherichia coli ED1a 1.02 | Escherichia coli IAI1 1.02 | Eubacterium rectale 1.06 | [3] 1.12 | Lactobacillus gasseri 0.958 | Lactobacillus paracasei 0.98 | Odoribacter splanchnicus 1.02 | [4] 0.821 | Parabacteroides merdae 0.963

C#CC(C)N(C)C(=O)Nc1ccc(Cl)cc1 (stereo not given)
inactive: Akkermansia muciniphila 0.974 | Bacteroides caccae 0.995 | Bacteroides clarus 0.985 | Bacteroides dorei 0.978 | Bacteroides stercoris 1.1 | [1] 1 | Bacteroides uniformis 0.99 | [2] 0.966 | Clostridium difficile 0.946 | Collinsella aerofaciens 1 | Coprococcus comes 1.05 | Escherichia coli ED1a 1.04 | Escherichia coli IAI1 0.988 | Eubacterium rectale 1 | [3] 1.03 | Lactobacillus gasseri 1.07 | Lactobacillus paracasei 1.02 | Odoribacter splanchnicus 0.994 | [4] 0.95 | Parabacteroides merdae 1.01

Source: the supplement of paper PMC12669032
